Platelet DG rel: platelet dense granule release activity. 300,000 compounds, 0.22% hits. inhibition, %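 (compounds screened at 7.5 µM in platelet-rich plasma)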. human platelet-rich plasma, SFLLRN dense granule ATP release, luminescence. AID 1663;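 active = mean replicate score, as percent of positive control, at or above 50; inconclusive = mean below 50 but at least one replicate at or above 50; inactive = mean and every replicate below 50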
MPTP inh: permeability transition pore inhibition; isolated mouse mitochondria, Ca2+ swelling absorbance, 30 min; inhibition, % at 10 µM; 360,000 compounds, 1.4% hits;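 active = inhibition of 50% or more, scaled per plate between neutral and stimulator controls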
HSF1 activator: increases HSF-1 driven luciferase reporter signal; NIH3T3-HGL HSF-1 luciferase reporter, MG132, 8 h; 100% = twice DMSO control signal; 300,000 compounds, 1.7% hits; activation, % at 9 µM; AID 504408;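 active = mean replicate activation of at least 50% with a set share of replicates each reaching 50%; inconclusive = only one of those two conditions met; inactive = mean below 50% and too few replicates reaching it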
HSP90 refold inh: inhibitors of HSP90 luciferase refolding in rabbit reticulocyte lysate; luciferase refolding luminescence, 3 h; inhibition, % at 5.6 µM; 290,000 compounds, 0.91% hits; AID 1789;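 active = inhibition above the screen-wide mean plus 3 SD, computed separately per campaign, cut at about 16% in these data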;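 note: inhibitors lower the luminescence because luciferase stays unfolded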
HSF1 inh: HSF1 inhibition; NIH3T3-HGL HSE-luciferase, MG132-induced, luminescence 8 h; active compounds read low; activity change, negative = inhibition, % at 7.5 µM (by protocol); 300,000 compounds, 0.77% hits; AID 2098;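 active = more than half of replicate wells show activity change below -50%, luminescence cut by over half; inconclusive = some wells, but at most half, below -50%; inactive = no replicate well below -50%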;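 note: luciferase reports HSF-1 transcriptional activity via heat shock element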
dFosB activator: enhances mouse delta FosB homodimer DNA binding. activation, % at 25 µM. purified delta FosB, TAMRA-CDK5 oligo fluorescence polarization; percent of positive-control signal above neutral wells. P13346. 340,000 compounds, 0.99% hits;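 active = mean activation above about 17%, with every replicate also reaching it, limit read from the data, passing the limit was not always enough; inconclusive = only one of the two conditions met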
Target sequence (P13346 whole entry, looked up): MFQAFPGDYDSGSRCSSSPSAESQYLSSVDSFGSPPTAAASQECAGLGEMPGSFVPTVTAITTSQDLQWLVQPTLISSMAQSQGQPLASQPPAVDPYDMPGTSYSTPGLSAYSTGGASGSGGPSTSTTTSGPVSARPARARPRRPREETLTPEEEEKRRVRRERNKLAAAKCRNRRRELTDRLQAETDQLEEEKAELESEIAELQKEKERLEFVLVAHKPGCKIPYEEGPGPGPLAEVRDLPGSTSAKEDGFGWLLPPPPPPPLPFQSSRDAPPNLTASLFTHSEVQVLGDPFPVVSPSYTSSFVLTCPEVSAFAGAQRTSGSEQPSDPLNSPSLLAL
Each line names hits and unclear results; the compound was inactive in the other large screens. Hits are enriched below; roughly 4.9% of the tested compounds scored in any of these assays.

O=C(Nc1nc(-c2cccc([N+](=O)[O-])c2)cs1)C(c1ccccc1)c1ccccc1	none
COc1ccccc1NC(=O)c1ccccc1NS(=O)(=O)c1cccs1	none
CCN(CC)S(=O)(=O)c1cccc(C(=O)OC2CC(C)OC2=O)c1 (stereo not given)	HSP90 refold inh 16
Cc1ccc(-c2csc(NC(=O)c3cccc([N+](=O)[O-])c3)n2)cc1	HSF1 activator 63.8
Cc1cc2[nH]c(=O)c3ccccc3n2n1	HSF1 activator 54
Cc1nn(CCC(=O)N2CCN(S(=O)(=O)c3ccccc3)CC2)c(C)c1C	none
Cc1ccc(S(=O)(=O)NCc2ccccc2)cc1C(=O)NCC(=O)Nc1c(C)cccc1C	none (no result: Platelet DG rel, HSF1 activator, HSP90 refold inh, HSF1 inh, dFosB activator)
Cc1ccc(NC(=O)CSc2nnc(-c3ccc(S(=O)(=O)N4CCCC4)cc3)o2)cc1C	dFosB activator 70 (no result: Platelet DG rel, HSF1 activator, HSF1 inh)
Cc1cc(C(=O)CCl)c(C)n1CCc1ccc(Cl)cc1	HSF1 activator 61
O=[N+]([O-])c1cccc(-c2nc(-c3ccccc3)c(-c3cccs3)[nH]2)c1	none
Cc1[nH]c2ccccc2c1C(=O)CSC(=S)N1CCCCC1	HSF1 activator 54
Cc1ccc2[nH]c(=O)c(CN(CCc3ccccc3)C(c3nnnn3Cc3ccco3)C(C)C)cc2c1 (stereo not given)	HSF1 activator 81.7
O=C(c1ccco1)N1CCN(C2CN(C3CCCCC3)S(=O)(=O)C2)CC1 (stereo not given)	none (no result: Platelet DG rel, HSF1 activator, HSP90 refold inh, HSF1 inh, dFosB activator)
O=C(/C=C/c1ccccc1)Nc1ccc(C(=O)N2CCCCC2)cc1	none
COc1ccc(-c2nc3ccc(C)cn3c2Cc2ccsc2)cc1OC	none (no result: Platelet DG rel, HSF1 activator, HSP90 refold inh, HSF1 inh, dFosB activator)
O=C(/C=C\N1CCOCC1)c1ccc(Br)cc1	none
COC(=O)Nc1ccc(S(=O)(=O)Nc2cccc3ccccc23)cc1	HSF1 activator 68.2
CN(Cc1ccccc1)C(=O)c1ccccc1NC(=O)C1=CSCCO1	HSF1 inh -76
O=C(CN1CCN(c2ccc(O)cc2)CC1)Nc1cc(S(=O)(=O)N2CCCC2)ccc1Cl	HSF1 inh -56.4
CCNC(=O)C1CCCN(C(=O)c2ccc3ccccc3c2)CC1 (stereo not given)	none (no result: Platelet DG rel, HSF1 activator, HSP90 refold inh, HSF1 inh, dFosB activator)
CN1/C(=C\C(=O)COC(=O)c2ccco2)C(C)(C)c2ccccc21	none
Fc1ccc(-c2nnc3ccc(N4CCc5ccccc5C4)nn23)cc1	HSF1 activator 80
Cc1ncsc1C(=O)Nc1nc2c(s1)CCCC2	Platelet DG rel 61
O=C(CN1C(=O)NC2(CCCCCC2)C1=O)NCc1ccccc1	none (no result: Platelet DG rel, HSF1 activator, HSP90 refold inh, HSF1 inh)
CN(CCO)c1cccc2c1S(=O)(=O)N[C@@H](Cc1ccccc1)CO2	none (no result: Platelet DG rel, HSF1 activator, HSP90 refold inh, HSF1 inh, dFosB activator)
O=C(N/N=C/c1ccc(N2CCCCC2)o1)C(O)(c1ccccc1)c1ccccc1	HSF1 activator 65.8 (no result: MPTP inh, dFosB activator)
Cc1ccc(S(=O)(=O)c2c(N)n(-c3ccccc3)c3nc4ccccc4nc23)cc1	HSF1 activator 66
COc1cc(C(=O)O/N=C(\N)c2ccccn2)cc(OC)c1OC	none
O=C(Cc1ccc(Br)cc1)N1CCc2ccccc2C1	HSF1 activator 98
COc1cc(/C=N/Nc2ccc(C(F)(F)F)cn2)ccc1O	none
O=C(c1ccc(Cl)cc1)C1CCCN(Cc2cnn(-c3ccccc3)c2)C1 (stereo not given)	none
COc1cccc(C(O)c2nc(-c3ccc(F)c(Cl)c3)cs2)c1 (stereo not given)	none (no result: Platelet DG rel, HSF1 activator, HSP90 refold inh, HSF1 inh, dFosB activator)
COc1cc(/C=C/C(=O)c2c(O)ccc3c(C)cc(=O)oc23)ccc1O	HSF1 activator 113.2
CCOC(=O)c1sc(NC(=O)c2cc3ccccc3o2)nc1C	none
CC(=O)Oc1ccc(-c2csc(Nc3cccc(C)n3)n2)cc1	HSF1 activator 65
Cc1ccc(NC(=O)c2ccc3nc[nH]c3c2)c(O)c1	HSF1 activator 66
CC1=C(O)C(=O)C(C2=C(O)C(=O)C(C)=C(O)C2=O)=C(O)C1=O	none (no result: Platelet DG rel, HSF1 activator, HSP90 refold inh, HSF1 inh)
CN(C)S(=O)(=O)c1cccc(NC(=O)COC(=O)/C=C/c2ccc([N+](=O)[O-])cc2)c1	HSF1 activator 63.3
COc1ccc(-c2cc(C(=O)Nc3ccc(S(=O)(=O)Nc4ncccn4)cc3)c3ccccc3n2)cc1	none
O=[N+]([O-])c1c(Nc2cccc(O)c2)cc(Cl)c2nonc12	Platelet DG rel 60.0, HSF1 activator 163.8
COc1cccc(NC(=O)c2ccc3c(c2)N(C)CCS3)c1	HSF1 activator 92
O=[N+]([O-])c1cccc(-c2nc(NCc3ccccc3)c3ccccc3n2)c1	none
O=C(/C=C/c1ccc(F)cc1)NC(=S)NC1CCCCC1	none
COc1ccc(CCC(=O)Nc2cccc(S(=O)(=O)N3CCCC3)c2)cc1OC	none (no result: Platelet DG rel, HSF1 activator, HSP90 refold inh, HSF1 inh)
c1ccc(CSc2ncnc3c2oc2ccccc23)cc1	none
O=C(CSc1nc2ccccc2o1)Nc1nc(-c2ccccc2)cs1	HSF1 inh -55.8
O=C(CN1C(=O)/C(=C\c2cccc(Cl)c2)Sc2ccccc21)NCCCN1CCOCC1	HSF1 activator 90
C/C(=N\Nc1cccc2cccnc12)c1ccc[nH]1	HSF1 activator 63.3
Cc1ccc(NC2OC(CO)C(O)C2O)cc1[N+](=O)[O-] (stereo not given)	HSF1 activator 72.2
COc1ccc(/C=N/Nc2nccnc2Cl)c(OC)c1	Platelet DG rel 54.4
O=S(=O)(Nc1ccc(-c2csc(-c3ccccc3)n2)cc1)c1ccc(F)cc1	none
Cc1ccc(NS(=O)(=O)c2ccc(NC(=O)c3ccccc3C(=O)O)cc2)c(C)c1	none (no result: HSP90 refold inh)
CCn1cc(CN2CCCC(C(=O)Nc3cccc(-c4cc5ccccc5[nH]4)c3)C2)c(C)n1 (stereo not given)	none
N#CCc1c(C#N)c(N)nc(N2CCN(S(=O)(=O)c3ccccc3F)CC2)c1C#N	HSF1 activator 172.9
Oc1c(Br)cc(Br)cc1C=Nc1ccc2c(c1)OCCO2	HSF1 inh -79
COc1ccc(/C=N\n2nnc3ccccc32)cc1	HSP90 refold inh 29
O=C(Nc1cccc(C(F)(F)F)c1)c1ccco1	none
CCOC(=O)c1c(NC(=S)NCc2ccccc2)sc2c1CCN(C(=O)OCC)C2	HSF1 activator 72
O=[N+]([O-])c1ccc(-c2cn(-c3ccccc3F)c(=S)[nH]2)cc1	HSF1 activator 60.3
CCc1nc(CN(C)C(=O)C2CCC(=O)N(CCc3cccc(F)c3)C2)no1 (stereo not given)	none
CC1CCCCN1C(=O)COc1ccccc1F (stereo not given)	HSF1 activator 56
CCC(Oc1ccccc1)C(=O)Nc1nnc(C)s1 (stereo not given)	none
O=C(COC(=O)C1CCC1)Nc1cccc(S(=O)(=O)N2CCOCC2)c1	none (no result: HSP90 refold inh)
C=CCOc1ccc(C[C@H](N)C(=O)NC[C@H]2O[C@@H](n3ccc(N)nc3=O)[C@H](O)[C@@H]2O)cc1	none (no result: Platelet DG rel, HSF1 activator, HSP90 refold inh, HSF1 inh, dFosB activator)
Cc1cc(-c2onc(C)c2C(=O)O)no1	none

Screening data (PubChem BioAssay)
